Compound activity: PubChem, National Center for Advancing Translational Sciences (NCATS)
Giardia killer: Giardia lamblia killing | Giardia lamblia trophozoite viability | activity change, % at 7.66 µM, hits read low | 340,000 compounds, 0.15% hits; in the data active = activity change below about -80%; inconclusive = between about -30% and that limit;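 note: parasites exposed to compound for two days anaerobically before the ATP read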
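Trophozoites 100 cells/well + cpd; 48 hrs, 37 deg C, anaerobic. ATPLite 1-Step added, 15-30 min RT, luminescence read (ATP-based viability).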
ELG1 DNA repair: inhibitors of ELG1-dependent DNA repair in HEK293T cells. HEK293T ELG1-luciferase reporter, luminescence, 16 h; DNA damage induced by 5-fluorouridine. Potency, µM (doses to about 46.1 µM), for inactives: at the highest dose activity change, negative = inhibition, hits mostly inhibitors. 330,000 compounds, 2.3% hits. AID 504467; note: potency is the fitted concentration of half-maximal effect; nearly all actives have a fitted effect of over 55% in size
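Cells (2,000 per well) received 5-fluorouridine plus test compound or DMSO and were incubated 16 hr at 37 °C, 5% CO2. Luciferase activity was read by luminescence 30 min after ONE-Glo addition; signal suppression marked inhibition of damage-induced ELG1 function.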
Sfp PPTase inh: inhibitors of Bacillus subtilis Sfp phosphopantetheinyl transferase; Q9F4F7; Biochemical Sfp PPTase activity, qHTS; 310,000 compounds, 3.5% hits; Potency, µM, inactives show largest response in the series, negative = inhibition, usual class: inhibitors; AID 1490;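 note: the enzyme is Sfp with the accession as filed and its product quenches rhodamine fluorescence; potency is the fitted concentration of half-maximal effect; 0% = enzyme reaction without inhibitor and -100% = no enzyme wells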
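Step 1, compound plus 15 nM Sfp-PPTase, 15 min, room temperature. Step 2, add rhodamine-CoA (5 uM) and BHQ-2-YbbR (12.5 uM). Step 3, read 525/598 nm fluorescence at 0 and 30 min.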
FBPA coupling cs: inhibits coupling enzyme system, counter-screen for aldolase hits | coupling enzyme system counterscreen, AmpLite Red fluorescence | activity change, negative = inhibition, % at 58.2 µM, hits read low | 290,000 compounds, 0.67% hits | AID 2472; in the data active = activity change below about -30%
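Fluorescence at 525 nm excitation and 598 nm emission measured inhibition of the coupled detection system without aldolase. Compounds (at 57.5 uM final) were preincubated 10 min at room temperature with coupling enzyme reagent before a 20 min substrate/AmpLite Red step.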
* marks the source's active call; other numbers are inactive results; ? = inconclusive; . = no result given. Most compounds without a hit are left out; they make up all but 5.5% or so of the library. Unless noted, calls come from the whole dose curve; as a rule, active = well fitted curve in the direction sought with a large enough effect; inconclusive = small, poorly fitted or top-dose-only effect, or another doubt; inactive = no such curve, though single readings can be large; an effect the other way counts as inactive or inconclusive. Unless noted, % is set by controls: 0 for no effect and ±100 for the full control effect.

SMILES	Giardia killer	ELG1 DNA repair	Sfp PPTase inh	FBPA coupling cs
CN(C)c1ccc(C(C(=O)NCC2CCCO2)N(Cc2ccccc2)C(=O)c2snc(C(N)=O)c2N)cc1 (stereo not given)	4.0	11.6µM*	10.1%	-0.3
COc1cc(NC(=S)NCCN2CCOCC2)cc(OC)c1OC	-1.4	0.2%	-4.6%	0.7
COc1ccc(OCCOC(=O)c2cc(S(=O)(=O)N3CCOCC3)c(Cl)cc2Cl)cc1	-1.8	-8.6%	.	.
CCc1ccccc1NC(=O)CN1C(=O)c2ccccc2S1(=O)=O	-9.6	11.1%	9.7%	0.1
O=C(CC1Sc2ncnn2C1=O)Nc1ccc(Br)cc1 (stereo not given)	-6.5	4.9%	50.1µM*	1.1
N#CC1=C(N)Oc2c(ccc3cccnc23)C1c1ccccc1 (stereo not given)	5.9	13µM*	9.0%	-6.1
C/C(=N/NC(=O)C(O)(c1ccccc1)c1ccccc1)c1ccc([N+](=O)[O-])o1	-90.4*	?	-13.9%	-5.3
Cc1ccc(NC(=O)Nc2cccs2)cc1	-4.4	?	17.8µM*	-0.5
Cc1cc(C)nc(Sc2ncnc(N)c2[N+](=O)[O-])n1	4.9	?	50.1µM*	3.3
CCn1cc(/C=C/C(=O)Nc2ccc(C)cc2Br)cn1	-1.9	?	-3.9%	1.2
Cc1ccc2[nH]c(C)c(CC(=O)O)c2c1	-8.6	7.8%	?	-39.5*
Fc1ccc(Nc2ccnc(C(F)(F)F)c2)cc1	20.3	?	22.0%	1.2
CCc1ccc(/C=C(/C#N)C(N)=S)s1	-1.3	-2.7%	-9.1%	3.6
CSc1ccc(NC(=O)N2CCC(C(=O)c3ccc(F)cc3)CC2)cc1	-7.7	?	-6.5%	-0.4
O=S(=O)(c1ccc(SCCOc2ccc(F)cc2)nc1)N1CCCC1	?	-0.2%	.	.
CC(=O)c1cccc(NC(=O)c2ccc(N(C)S(=O)(=O)c3ccc(C)cc3)cc2)c1	35.6	16.4µM*	3.8%	.
Nc1c(C(=O)Nc2ccc(F)cc2)sc(=S)n1-c1ccccc1F	-2.5	?	31.6µM*	-5.2
COc1ccc(N(CC(=O)Nc2ccc3c(c2)OCO3)S(=O)(=O)c2ccc(C)cc2)cc1OC	-10.9	25.9µM*	-6.6%	-2.8
O=C(NNC(=O)c1cc(O)c(O)c(O)c1)NC1CCCCC1	7.1	10.8%	10µM*	-3.9
COCCCNC(=O)c1c(N)n(/N=C/c2ccccn2)c2nc3ccccc3nc12	0.6	4.61µM*	-2.1%	0.5
NC(=O)c1ccc2c(=O)c(O)c(-c3cc(Cl)c(N)c(Cl)c3)[nH]c2c1	-25.7	7.4%	-19.9%	-0.4
O=C(Cn1cnc2c(NC(=O)OCc3ccccc3)ncnc21)NCc1ccccn1	6.7	26.4%	.	.
Cc1ccc(NC(=O)c2cc(NC(=O)c3ccco3)ccc2N2CCOCC2)cc1	-1.8	-29.5%	-6.6%	-1.0
COc1ccc(N2C(=NC(=O)C3CC3)SC3CS(=O)(=O)CC32)cc1Cl (stereo not given)	-3.1	0.9%	6.7%	-0.1
CCCN(Cc1nnc(-c2cccs2)o1)C(=O)c1cccc(S(=O)(=O)N2CCOCC2)c1	-10.9	15.2%	.	.
SMILES	Giardia killer	ELG1 DNA repair	Sfp PPTase inh	FBPA coupling cs
COc1cccc(-n2c(SCC(=O)NCCC3=CCCCC3)nc3n[nH]c(C)c3c2=N)c1	-8.3	16.4µM*	?	4.3
Cc1c(C(=O)N2CCCC(C)C2)sc2ncnc(N3CCCCC3C)c12 (stereo not given)	-17.0	?	79.4µM*	-3.5
Cc1noc(C)c1COc1ccccc1C(=O)N1CCN(c2cccc(Cl)c2)CC1	16.9	9.2µM*	.	.
O=C1OCCN1/N=C\c1ccc([N+](=O)[O-])o1	.	.	6.3%	-0.3
C=Cc1ccc([C@H]2N[C@@H](C(=O)O)CC[C@@H]2C)cc1	.	.	-5.5%	0.3
Cc1cc(C(=O)CSc2nnnn2-c2ccc(O)cc2)c(C)n1Cc1ccc2c(c1)OCO2	2.1	18.4µM*	5.0%	3.6
COc1ccc(CC(=O)Nc2ccccc2-c2ccccc2)cc1OC	-4.3	-27.3%	0.7%	-0.4
C=CCOn1c(=O)c(-c2ccc(OC)c(OC)c2)[n+]([O-])c2ccccc21	-1.6	-14.5%	56.2µM*	0.1
COc1ccc(N2CCN(C(=O)c3ccc4c(c3)NC(=O)C(CSCc3cccc(F)c3)N4)CC2)cc1 (stereo not given)	.	2.0%	56.2µM*	.
COc1cccc(/C=N/NC(=O)CNC(=O)c2ccco2)c1O	-5.4	8.2µM*	13.3%	3.0
CC(C)(C)OC(=O)NCCCC[C@H](NC(=O)c1nc[nH]c1C(=O)N1CCc2ccccc2C1)C(=O)OC(C)(C)C	4.7	8.2µM*	9.3%	-1.3
Cc1ccc(C2=CSC3=NS(=O)(=O)CCN23)cc1	-1.9	7.3%	10.3%	-2.0
CCCSc1nnc(NC(=O)CSc2sc3c(O)cc(=O)[nH]c3c2C#N)s1	-0.3	0.3%	?	7.1
COc1ccc(C(=O)CN2CCN(S(=O)(=O)c3cccc([N+](=O)[O-])c3)CC2)cc1OC	?	2.7%	35.5µM*	-4.0
c1ccc(N2CCN(c3ccccc3)C2c2ccncc2)cc1	-4.1	?	79.4µM*	-7.8
CCC(=O)NC(c1cc(Cl)c2cccnc2c1O)C(C)C (stereo not given)	3.0	8.2µM*	.	.
C(=N\Nc1nncc2ccccc12)/c1ccccn1	-0.9	?	10.3%	-0.2
COc1ccc(S(=O)(=O)N(C)c2ccc(C(=O)NCc3ccncc3)cc2)cc1	8.0	-6.4%	7.8%	0.8
CCc1ccc(NC(=O)C(C)OC(=O)c2cccc(S(=O)(=O)N3CCc4ccccc4C3)c2)cc1 (stereo not given)	-6.6	?	89.1µM*	-44.7*
COc1ccc(C(=O)N2c3ccccc3C=CC2C#N)cc1 (stereo not given)	-13.1	-28.0%	3.5%	-1.4
Cc1cccc(NC(=O)CCSc2nc(C)cc(C)n2)c1	0.9	0.8%	-10.3%	.
CN=c1scc(C)n1/N=C/c1ccc(O)c(O)c1O	?	?	25.1µM*	-59.2*
COc1cc(/C=C2/SC(=O)N(Cc3ccccc3)C2=O)ccc1OCc1ccncc1	3.8	10.3µM*	-6.3%	4.2
c1ccc(Cn2c(-c3ccccc3)nc3nc4ccccc4nc32)cc1	-3.3	20.6µM*	-11.1%	-2.4
Cc1ccc(NC(=O)/C(C#N)=C(\N)C(Cl)(Cl)Cl)nc1	-0.3	?	-9.4%	-0.4
Cc1cccn2c(=O)cc(COC(=O)C(C)Oc3ccccc3)nc12 (stereo not given)	12.0	2.1%	.	.
